The list is not random: actives were taken first. Their share in the collection is about 10%.
PNC inhibitor – High Content Assay for Compounds that inhibit the Assembly of the Perinucleolar Compartment; PC3M PTB-GFP, PNC prevalence imaging, 16 h; active compounds read low; activity change (PNC), negative = inhibition, % at 10 µM; 3.1% of 140,000 active;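 active = readout at or below -70, meaning at least 70% loss of cells showing the perinucleolar compartment, a nuclear body marking cancer cells; inconclusive = readout between -30 and a set limit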;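 also: plate controls were DMSO wells for no effect and camptothecin positive control wells for full effect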
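PC3M cells stably expressing PTB-GFP, 750–1000 cells/well, treated 16 h at 37 °C with compound (23 nl of library stock), in duplicate. After paraformaldehyde fixation and Hoechst stain, imaged at 20x; PNC prevalence scored by image analysis.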
HPGD inh – qHTS Assay for Inhibitors of HPGD (15-Hydroxyprostaglandin Dehydrogenase). Potency, µM, for inactives: at the top dose activity change, negative = inhibition, actives largely listed as inhibitors. 15-hydroxyprostaglandin dehydrogenase [NAD(+)] (Homo sapiens), P15428. AID 894, 2007. purified HPGD, NADH fluorescence kinetic, PGE2 substrate. 4.3% of 150,000 active; also: potency is read from the fitted curve at half-maximal effect
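20 nM HPGD preincubated 15 min at room temperature with compound in 50 mM Tris-HCl pH 8, 0.01% Tween 20. Started with 1 mM NAD+ and 30 uM prostaglandin E2; NADH fluorescence (360/450 nm) read 5 times over 30-s intervals, last minus first.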
LMNA splice mod – qHTS Assay for Modulators of Lamin A Splicing; 0.01% of 200,000 active; HeLa LMNA splicing GFP/RFP minigene ratio, 48 h; Potency, µM (highest dose often 46.1 µM), for inactives: at the highest dose ratio change, negative = inhibition, hits mostly inhibitors; active = well fitted inhibition curve with a large enough effect in the signal ratio, with a control signal flat, not every such curve was filed as active; inconclusive = small, poorly fitted or top-dose-only effect, or effect the other way, or a change in a side signal; the % refers to the signal ratio; also: potency is read from the fitted curve at half-maximal effect
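S3 HeLa stable clones carrying a lamin A-EGFP splicing minigene plus DsRed2 were seeded at 600 cells/well in Opti-MEM with 2% FBS, pin-dosed and incubated 48 h at 37°C. Acumen cytometry (488 nm) gave the GFP/RFP total-intensity ratio.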
KinaseGlo FLuc – Counterscreen for Luciferase (Kinase-Glo TM) Inhibition; Luciferin 4-monooxygenase (Photuris pensylvanica), Q27757; Kinase-Glo luciferase, ATP luminescence, 8 min; Potency, µM (highest dose often 38.3 µM), inactives show at the highest dose activity change, negative = inhibition, most hits filed as inhibitors; 0.28% of 200,000 active; AID 1379, 2008; active = well fitted inhibition curve with a large enough effect; inconclusive = small, poorly fitted or top-dose-only effect; also: potency is read from the fitted curve at half-maximal effect; nearly all actives have a fitted effect of over 60% in size
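Compound is pinned into ATP-containing buffer (10 uM ATP, imidazole pH 7.2, 7 mM MgCl2). Kinase-Glo luciferase reagent is then added. Light output is recorded following an 8-min room-temperature incubation.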
ALDH1A1 block – qHTS Assay for Inhibitors of Aldehyde Dehydrogenase 1 (ALDH1A1) | Aldehyde dehydrogenase 1A1 (Homo sapiens), P00352 | Purified ALDH1A1, NADH fluorescence, propionaldehyde substrate | Potency, µM (doses to about 75.3 µM), for inactives: at the highest dose activity, negative = inhibition, hits mostly inhibitors | 7.3% of 220,000 active;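 also: potency is read from the fitted curve at half-maximal effect; plate controls were no enzyme wells and a reference inhibitor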
Target sequence (P00352 whole entry, looked up): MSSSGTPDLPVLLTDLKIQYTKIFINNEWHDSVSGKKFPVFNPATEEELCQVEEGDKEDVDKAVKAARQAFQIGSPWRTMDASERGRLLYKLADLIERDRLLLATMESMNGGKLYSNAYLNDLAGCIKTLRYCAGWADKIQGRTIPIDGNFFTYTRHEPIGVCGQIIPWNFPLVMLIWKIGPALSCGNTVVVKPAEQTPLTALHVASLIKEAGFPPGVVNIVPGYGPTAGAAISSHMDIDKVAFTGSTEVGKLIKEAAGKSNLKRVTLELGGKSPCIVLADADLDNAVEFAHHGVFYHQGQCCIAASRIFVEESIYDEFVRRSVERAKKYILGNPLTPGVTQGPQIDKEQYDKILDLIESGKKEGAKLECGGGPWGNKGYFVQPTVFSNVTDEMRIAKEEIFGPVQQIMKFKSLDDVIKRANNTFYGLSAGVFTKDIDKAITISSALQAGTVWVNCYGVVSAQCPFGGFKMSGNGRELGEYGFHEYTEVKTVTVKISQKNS
* hit, by the source's call; ? = inconclusive; . = not tested or not shown; ! = not confirmed by another sample; [ ] = another dose, or the depositor's remark. Unless noted, calls follow the shape of the dose curve; as a rule, active = well fitted inhibition curve with a large enough effect (not every such curve was filed as active); inconclusive = small, poorly fitted or top-dose-only effect, or another doubt; inactive = no such curve, though single readings can be large or run the other way. Unless noted, % is scaled to controls: 0 for no effect and ±100 for the full control effect.

SMILES | PNC inhibitor | HPGD inh | LMNA splice mod | KinaseGlo FLuc | ALDH1A1 block
CC(=O)NNC(=S)NC(=O)c1cccc([N+](=O)[O-])c1 | 77 | 28µM* | -1% | 1% | 8.9µM*
Cc1cc(N2CCC(C)CC2)n2nc(C)c(-c3ccccc3)c2n1 | -16 | ? | ? | -1% | 2%
COc1ccc(-n2c(Cc3cccn3C)nnc2SCC(=O)Nc2nccs2)cc1 | -114* | 0% | -7% | -1% | ?
Cc1cccc(NS(=O)(=O)c2cc(NC(=O)CC(=O)c3ccc([N+](=O)[O-])cc3)ccc2C)c1 | . | . | -13%[9.22 µM] | 3% | -8%
CCOc1ccccc1NC(=O)CSc1ncc(S(=O)(=O)c2ccc(C)c(C)c2)c(N)n1 | . | . | -14%[46 µM] | . | .
COc1ccccc1Nc1nc(-c2sc(NC(=O)c3ccccc3)nc2C)cs1 | 17 | ? | 5% | -18% | 13µM*
O=C(NCc1cccnc1)c1ccccc1-c1nc(-c2ccccc2)no1 | . | . | . | -14% | 20µM*
CCOC(=O)COc1ccc(S(=O)(=O)Nc2cccc(SC)c2)cc1 | 0 | -7% | -7% | -5% | 2%
COc1ccc(NC(=O)N2CC3(CCN(C(=O)c4cccc(F)c4)CC3)C2)cc1 | . | -10% | . | 0% | ?
CCOC(=O)c1cc(-c2ccc(OC)cc2)n(CCC(=O)NC2CCN(Cc3ccccc3)CC2)c1C | . | . | . | 0% | -12%
COc1cccc(-n2ccn(CC(=O)Nc3ccccc3F)c(=O)c2=O)c1 | . | . | 9%[46 µM] | . | .
CC(=O)[C@@]1(N=Nc2ccc(S(N)(=O)=O)cc2)CCOC1=O | . | -9% | . | 0%[7.66 µM] | ?
Cc1ccc(S(=O)(=O)n2nc(-c3ccc(Cl)cc3)nc2NCc2ccco2)cc1 | -2 | -24% | -8% | 2% | 3.5µM*
Cc1ccc2nsnc2c1S(=O)(=O)N(Cc1ccco1)Cc1cc2ccc(C)c(C)c2[nH]c1=O | -82* | -15% | 10% | 8% | ?
CC(C)N(C(=O)COC(=O)[C@@H]1CC(O)CN1S(=O)(=O)c1ccc(C(C)(C)C)cc1)C(C)C (some centres undefined) | . | . | -11%[46 µM] | 4% | 8.9µM*
Cc1c(-c2ccccc2)sc(N)c1C(=O)N1CCOCC1 | ? | 8.9µM* | 11% | 0% | 13µM*
O=C(N/N=C/c1ccc(N2CCCCC2)o1)c1ccccc1[N+](=O)[O-] | 3 | 10µM* | -1% | -8% | ?
CC[C@@]1([C@@H]2O[C@@H]([C@H]3O[C@@](O)(CO)[C@H](C)C[C@@H]3C)C[C@@H]2C)CC[C@H]([C@]2(C)CC[C@]3(C[C@H](O)[C@@H](C)[C@@H]([C@@H](C)[C@@H](OC)C(C)C(=O)O)O3)O2)O1 (some centres undefined) | . | -8% | . | 1%[39.9 µM] | 1%
COc1ccc(N2CC(NC(=O)c3ccc(OC(C)C)cc3)CC2=O)cc1 (centres undefined) | . | . | 8%[46 µM] | . | .
NC(=S)N/N=C/c1ccc(-c2cccc([N+](=O)[O-])c2)o1 | 11 | 16µM* | ? | -4% | ?
CCc1ccccc1N/N=C(/C)c1c(O)cc(C)oc1=O | . | . | -10%[46 µM] | 0% | 7.9µM*
CCCc1nnc(NC(=O)Cn2c(=O)oc3cc(Br)ccc32)s1 | -10 | ? | 6% | 13% | ?
O=C(Nc1ccccc1N1CCCC1)c1ccc(Br)o1 | 10 | -6% | -1% | -4% | ?
O=C1S/C(=C\c2ccc(N3CCOCC3)o2)C(=O)N1Cc1c(F)cccc1Cl | 28 | ? | ? | 0% | 0.13µM*
CCOc1ccc(N2CC(NC(=O)Cc3ccccc3)CC2=O)cc1 (centres undefined) | . | . | 10%[46 µM] | . | .
O=C1C2C(C(=O)N1/N=C/c1ccco1)C1C=CC2C12CC2 (centres undefined) | 27 | -15% | -2% | -1% | 10µM*
COc1ccccc1CNC(=O)CCn1c(=O)[nH]c2ccsc2c1=O | -100* | -6% | -2% | 2% | 9%
Cc1cc(O)c(C(c2ccc(Cl)cc2)N2CCN(c3ccccc3)CC2)c(=O)n1Cc1ccco1 (centres undefined) | . | . | -16%[46 µM] | . | .
C=CCn1c(CCNC(=O)c2cccs2)nnc1SCC(=O)c1ccc(Cl)cc1 | 35 | -20% | 6% | -4% | -5%
COc1ccc(-c2cn3c(n2)sc2cc(C(=O)NCCc4ccc(OC)cc4OC)ccc23)cc1 | . | . | 11%[46 µM] | . | .
